Measured values from PubChem BioAssay (NCATS).
“And” between values parts separate entries of the source, which are not always exact repeats. Identical values can stand only once. Records with an inconclusive call do not appear. Entries that show only a call come without a potency. The source made the active and inactive calls. Unless noted, calls follow the shape of the dose curve; as a rule, active = well fitted curve in the direction sought with a large enough effect; inconclusive = small, poorly fitted or top-dose-only effect, or another doubt; inactive = no such curve, though single readings can be large; an effect the other way counts as inactive or inconclusive.

Assays:
[1] = Primary qHTS for small molecule stabilizers of the endoplasmic reticulum resident proteome: Secreted ER Calcium Modulated Protein (SERCaMP) assay (AID 1508630)
Outline: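 The SH-SY5Y reporter protocol was run at 3 concentrations up to 38.3 uM (primary) or 11 concentrations (follow-up): 16 h compound, 100 nM thapsigargin for 4 h, then extracellular luciferase luminescence.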

[2] = A High-Content qHTS Against Drug Library for the Identification of Small Molecules that Inhibit DYT1 Early Onset Primary Dystonia-Associated Cell Pathology (AID 1645839; calls by dose curve; also: potency is read from the fitted curve at half-maximal effect)
Outline: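 Induced EGFP-delE TorsinA cells are imaged after 48 h of compound treatment. Punctate fusion-protein distribution gives the %pathology value, while nuclei counts flag toxicity. Wild-type EGFP-hTOR1A cells define the normal pattern.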

[3] = target: Cytochrome P450 2D6 (Homo sapiens) (UniProt P10635); assay: Cytochrome P450 family 2 subfamily D member 6 (CYP2D6) small molecule antagonists: luciferase biochemical (cell-free) qHTS assay (AID 1645840; active = well fitted curve in the direction sought with a large enough effect in the repeat runs; an effect the other way counts as inactive or inconclusive; also: nearly all actives have a fitted effect of over 55% in size; also: potency is read from the fitted curve at half-maximal effect)
Cytochrome P450 2D6 (Homo sapiens), sequence (P10635 whole entry, looked up): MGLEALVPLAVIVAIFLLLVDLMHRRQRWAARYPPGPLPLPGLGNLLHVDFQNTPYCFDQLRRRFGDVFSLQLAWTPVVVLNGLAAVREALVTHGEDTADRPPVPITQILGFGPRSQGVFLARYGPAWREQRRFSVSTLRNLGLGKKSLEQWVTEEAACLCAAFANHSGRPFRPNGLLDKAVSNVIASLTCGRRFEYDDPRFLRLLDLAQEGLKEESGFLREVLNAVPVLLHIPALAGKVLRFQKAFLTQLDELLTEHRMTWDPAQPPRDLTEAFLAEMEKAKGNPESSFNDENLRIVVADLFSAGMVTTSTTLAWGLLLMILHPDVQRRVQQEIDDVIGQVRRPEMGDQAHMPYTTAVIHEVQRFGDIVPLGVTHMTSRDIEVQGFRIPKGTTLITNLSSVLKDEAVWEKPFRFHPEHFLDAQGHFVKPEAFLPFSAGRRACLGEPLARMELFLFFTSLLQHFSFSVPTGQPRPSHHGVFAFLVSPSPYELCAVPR
Outline: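 P450-Glo CYP2D6 system: proluciferin substrate converted by enzyme to luciferin, read by luminescence proportional to activity. Enzyme-substrate mix with compound 10 min at room temperature, then NADPH regeneration 1 h before detection reagent.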

[4] = target: Cytochrome P450 2C9 (Homo sapiens) (UniProt P11712); assay: Cytochrome P450 family 2 subfamily C member 9 (CYP2C9) small molecule antagonists: luciferase biochemical (cell-free) qHTS assay (AID 1645842; active = well fitted curve in the direction sought with a large enough effect in the repeat runs; an effect the other way counts as inactive or inconclusive; also: nearly all actives have a fitted effect of over 55% in size; also: potency is read from the fitted curve at half-maximal effect)
Cytochrome P450 2C9 (Homo sapiens), sequence (P11712 whole entry, looked up): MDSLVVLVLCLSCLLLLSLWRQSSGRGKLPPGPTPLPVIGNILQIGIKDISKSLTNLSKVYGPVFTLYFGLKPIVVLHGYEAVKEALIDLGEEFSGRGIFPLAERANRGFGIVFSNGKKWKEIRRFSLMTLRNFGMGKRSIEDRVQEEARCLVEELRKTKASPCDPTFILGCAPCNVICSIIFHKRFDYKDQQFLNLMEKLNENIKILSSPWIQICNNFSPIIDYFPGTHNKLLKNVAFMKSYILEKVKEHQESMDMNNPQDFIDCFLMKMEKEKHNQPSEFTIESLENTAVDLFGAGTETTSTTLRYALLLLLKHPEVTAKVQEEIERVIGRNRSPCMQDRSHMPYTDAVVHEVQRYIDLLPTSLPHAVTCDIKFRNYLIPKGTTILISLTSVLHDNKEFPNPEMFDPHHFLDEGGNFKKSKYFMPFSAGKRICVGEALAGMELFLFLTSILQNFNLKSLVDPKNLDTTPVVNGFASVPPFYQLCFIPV
Outline: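 P450-Glo CYP2C9 system: proluciferin substrate with enzyme in mix containing 0.4% BSA, 10 min at room temperature, then NADPH regeneration solution added and incubated 1 h at 37C. Detection reagent stopped reaction; luminescence read after 20 min as RLU.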

[5] = Primary qHTS for inhibitors of nuclear receptor binding SET domain protein 2 (NSD2) in an isogenic RCH-ACV NSD2 p.E1099K mutant (9B) (AID 1645876); also: nearly all actives have a fitted effect of over 70% in size; also: potency is read from the fitted curve at half-maximal effect
[6] = Primary qHTS for inhibitors of nuclear receptor binding SET domain protein 2 (NSD2) in an RCH-ACV wild type WT cells (2C) (AID 1645877); also: nearly all actives have a fitted effect of over 70% in size; also: potency is read from the fitted curve at half-maximal effect
Papain (Carica papaya) = Papain (Carica papaya) (UniProt P00784); assay: Primary qHTS assay for inhibitors of the protease papain (AID 1645873);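 also: papain turnover of Z-FR-AMC read as the AMC fluorescence gain over 10 min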; also: potency is read from the fitted curve at half-maximal effect
Papain (Carica papaya), sequence (P00784 whole entry, looked up): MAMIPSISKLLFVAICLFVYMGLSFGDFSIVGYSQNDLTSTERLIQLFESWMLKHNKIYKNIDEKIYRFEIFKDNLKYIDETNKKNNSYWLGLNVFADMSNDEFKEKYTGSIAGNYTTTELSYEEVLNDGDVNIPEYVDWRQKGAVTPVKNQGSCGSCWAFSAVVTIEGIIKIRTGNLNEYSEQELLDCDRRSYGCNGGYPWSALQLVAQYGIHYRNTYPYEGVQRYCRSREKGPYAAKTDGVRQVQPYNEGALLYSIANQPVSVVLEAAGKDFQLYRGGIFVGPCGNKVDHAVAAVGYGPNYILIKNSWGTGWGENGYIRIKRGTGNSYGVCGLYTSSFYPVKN

[7] = target: Rap guanine nucleotide exchange factor 3 (Homo sapiens) (UniProt O95398); assay: Confirmatory qHTS for antagonist of cAMP-regulated guanine nucleotide exchange factor 3 (EPAC1) (AID 1645880); also: nearly all actives have a fitted effect of over 55% in size
Rap guanine nucleotide exchange factor 3 (Homo sapiens), sequence (O95398 whole entry, looked up): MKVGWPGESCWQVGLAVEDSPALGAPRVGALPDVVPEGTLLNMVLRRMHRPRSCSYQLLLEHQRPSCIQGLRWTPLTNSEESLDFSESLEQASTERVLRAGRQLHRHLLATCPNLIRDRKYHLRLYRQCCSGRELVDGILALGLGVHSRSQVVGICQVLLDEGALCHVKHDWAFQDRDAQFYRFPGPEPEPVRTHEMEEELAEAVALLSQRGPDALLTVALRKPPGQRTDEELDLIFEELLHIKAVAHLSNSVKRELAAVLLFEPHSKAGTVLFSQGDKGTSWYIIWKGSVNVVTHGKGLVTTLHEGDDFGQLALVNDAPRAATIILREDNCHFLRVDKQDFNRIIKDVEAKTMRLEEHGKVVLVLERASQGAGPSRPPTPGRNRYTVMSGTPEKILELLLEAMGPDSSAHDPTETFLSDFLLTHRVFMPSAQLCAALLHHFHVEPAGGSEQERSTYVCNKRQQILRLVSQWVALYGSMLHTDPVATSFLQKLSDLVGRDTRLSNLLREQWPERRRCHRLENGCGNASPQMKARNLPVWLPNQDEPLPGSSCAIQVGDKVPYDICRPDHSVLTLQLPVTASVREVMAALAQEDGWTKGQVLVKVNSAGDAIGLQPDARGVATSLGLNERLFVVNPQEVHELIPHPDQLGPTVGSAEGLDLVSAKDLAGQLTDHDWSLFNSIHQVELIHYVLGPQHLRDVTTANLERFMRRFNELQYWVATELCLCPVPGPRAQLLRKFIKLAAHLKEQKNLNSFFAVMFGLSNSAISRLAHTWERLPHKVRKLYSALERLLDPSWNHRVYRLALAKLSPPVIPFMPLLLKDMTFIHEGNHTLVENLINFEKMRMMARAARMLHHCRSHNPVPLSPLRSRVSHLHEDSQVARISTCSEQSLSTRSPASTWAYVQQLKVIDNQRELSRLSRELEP
Outline: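 Released BODIPY-GDP fluoresces less than Rap1-bound BODIPY-GDP; the signal is followed at 480/540 nm at 5-min intervals over 30 min, after 5 min at room temperature. Reactions contain 100 nM EPAC1, 250 nM RAP1B-BODIPY-GDP and 50 uM GDP; results are normalized to ATA and DMSO.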

[8] = target: Rap guanine nucleotide exchange factor 3 (Homo sapiens) (UniProt O95398); assay: Confirmatory qHTS for agonist of cAMP-regulated guanine nucleotide exchange factor 3 (EPAC1) (AID 1645881);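 also: EPAC1 catalysed release of BODIPY-GDP from Rap1B seen as fluorescence loss; nearly all actives have a fitted effect of over 75% in size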
[9] = NCATS anti-infectives library activity on HEK293 viability as a counter-qHTS vs the C. elegans viability qHTS (AID 1745854)
Outline: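 CellTiter-Glo luminescence, read on a CCD imager, scored viability of HEK293 cells after 24 hr compound exposure at 37C. Library tested in several concentrations, 1:5 steps, up to 41.7 uM; digitonin served as control.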

[10] = target: Rap guanine nucleotide exchange factor 4 (Homo sapiens) (UniProt Q8WZA2); assay: Confirmatory qHTS for antagonist of cAMP-regulated guanine nucleotide exchange factor 4 (EPAC2) (AID 1645885); also: potency is read from the fitted curve at half-maximal effect; nearly all actives have a fitted effect of over 25% in size
Rap guanine nucleotide exchange factor 4 (Homo sapiens), sequence (Q8WZA2 whole entry, looked up): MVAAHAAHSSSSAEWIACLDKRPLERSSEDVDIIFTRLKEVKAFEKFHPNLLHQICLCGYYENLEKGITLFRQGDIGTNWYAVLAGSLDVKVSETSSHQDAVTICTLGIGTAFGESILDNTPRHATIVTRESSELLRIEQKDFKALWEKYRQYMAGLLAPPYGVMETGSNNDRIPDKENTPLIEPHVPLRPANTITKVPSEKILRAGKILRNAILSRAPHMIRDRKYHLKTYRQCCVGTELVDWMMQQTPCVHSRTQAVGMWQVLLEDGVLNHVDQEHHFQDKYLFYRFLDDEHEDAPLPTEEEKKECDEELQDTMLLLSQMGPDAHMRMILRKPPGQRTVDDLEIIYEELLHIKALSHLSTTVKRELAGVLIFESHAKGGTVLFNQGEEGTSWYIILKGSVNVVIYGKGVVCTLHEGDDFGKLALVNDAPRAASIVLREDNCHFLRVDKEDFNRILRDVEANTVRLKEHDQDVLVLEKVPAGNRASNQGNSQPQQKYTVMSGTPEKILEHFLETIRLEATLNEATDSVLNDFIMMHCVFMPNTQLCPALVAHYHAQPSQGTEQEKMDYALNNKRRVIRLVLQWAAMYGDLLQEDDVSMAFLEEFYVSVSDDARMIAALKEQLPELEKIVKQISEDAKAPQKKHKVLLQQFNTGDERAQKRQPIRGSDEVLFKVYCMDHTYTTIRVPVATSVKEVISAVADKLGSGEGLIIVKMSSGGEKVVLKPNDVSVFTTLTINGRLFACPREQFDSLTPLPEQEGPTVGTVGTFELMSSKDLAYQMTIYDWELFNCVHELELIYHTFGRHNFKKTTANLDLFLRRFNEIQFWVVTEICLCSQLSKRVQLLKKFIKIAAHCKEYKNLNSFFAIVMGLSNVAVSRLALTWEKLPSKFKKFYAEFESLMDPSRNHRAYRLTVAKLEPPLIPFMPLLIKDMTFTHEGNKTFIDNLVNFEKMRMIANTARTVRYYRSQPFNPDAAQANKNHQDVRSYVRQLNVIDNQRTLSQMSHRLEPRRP

[11] = target: Catechol O-methyltransferase (Homo sapiens) (UniProt P21964); assay: Confirmatory Screen for Target Class Profiling of Small Molecule Inhibitors of Methyltransferases (AID 1745852); details: MTase-Glo luminescence, SAH detection, recombinant enzyme; measured here: COMT max response; stronger effect = lower value
Catechol O-methyltransferase (Homo sapiens), sequence (P21964 whole entry, looked up): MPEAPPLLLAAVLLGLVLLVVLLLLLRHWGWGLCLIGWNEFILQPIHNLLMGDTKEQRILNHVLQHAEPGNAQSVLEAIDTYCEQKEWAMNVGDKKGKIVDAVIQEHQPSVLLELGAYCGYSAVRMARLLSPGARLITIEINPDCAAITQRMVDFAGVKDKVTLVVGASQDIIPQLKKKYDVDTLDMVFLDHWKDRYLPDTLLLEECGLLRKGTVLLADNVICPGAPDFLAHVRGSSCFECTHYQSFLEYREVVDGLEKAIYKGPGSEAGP

[12] = target: Guanidinoacetate N-methyltransferase (Homo sapiens) (UniProt Q14353); assay: as above; details: MTase-Glo luminescence, SAH detection, recombinant enzyme; at 57.3 µM (top of the series)
[13] = target: Nicotinamide N-methyltransferase (Homo sapiens) (UniProt P40261); assay: as above; details: MTase-Glo luminescence, SAH detection, recombinant enzyme; measured here: NNMT max response; stronger effect = lower value
Nicotinamide N-methyltransferase (Homo sapiens), sequence (P40261 whole entry, looked up): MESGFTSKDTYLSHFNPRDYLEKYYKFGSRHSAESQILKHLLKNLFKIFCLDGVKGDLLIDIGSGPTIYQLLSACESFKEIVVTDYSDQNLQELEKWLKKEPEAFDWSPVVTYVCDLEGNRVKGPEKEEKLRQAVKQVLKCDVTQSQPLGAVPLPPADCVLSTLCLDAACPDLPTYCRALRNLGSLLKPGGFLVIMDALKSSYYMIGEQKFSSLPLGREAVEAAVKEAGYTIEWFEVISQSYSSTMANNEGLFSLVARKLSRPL

[14] = target: Phenylethanolamine N-methyltransferase (Homo sapiens) (UniProt P11086); assay: as above; details: MTase-Glo luminescence, SAH detection, recombinant enzyme; measured here: PNMT max response; stronger effect = lower value
Phenylethanolamine N-methyltransferase (Homo sapiens), sequence (P11086 whole entry, looked up): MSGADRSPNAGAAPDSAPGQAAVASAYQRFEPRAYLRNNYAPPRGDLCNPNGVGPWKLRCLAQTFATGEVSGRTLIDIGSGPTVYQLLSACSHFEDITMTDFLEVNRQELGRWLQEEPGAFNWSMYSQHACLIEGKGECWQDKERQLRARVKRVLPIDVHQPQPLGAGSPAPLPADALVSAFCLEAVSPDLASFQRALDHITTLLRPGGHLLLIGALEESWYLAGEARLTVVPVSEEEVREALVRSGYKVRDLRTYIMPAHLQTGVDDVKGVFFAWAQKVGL

## O=C1O[C@H](CO)[C@@H](O)[C@H](O)[C@H]1O
[1]
  Potency: inactive
[2]
  Potency: inactive
[3]
  Potency: inactive
[4]
  Potency: inactive
[5]
  Potency: inactive
[6]
  Potency: inactive

## C[C@@H]1CN(c2c(F)c(F)c3c(=O)c(C(=O)O)cn(C4CC4)c3c2F)C[C@H](C)N1
[1]
  Potency: inactive
[2]
  Potency: inactive
[3]
  Potency: inactive
[4]
  Potency: inactive
[5]
  Potency: inactive
[6]
  Potency: inactive

## OCCN1CCN(CCCN2c3ccccc3Sc3ccc(Cl)cc32)CC1
[1]
  Potency: inactive
[2]
  Potency: 3.98 µM (active)
Papain (Carica papaya)
  Potency: inactive
[5]
  Potency: 8.41 µM (active)
[6]
  Potency: 9.44 µM (active)
[7]
  Potency: inactive
[8]
  Potency: inactive

## CCCCCCCCCCCCCCCC(=O)NCCO
[1]
  Potency: inactive
[2]
  Potency: inactive
[5]
  Potency: inactive
[6]
  Potency: inactive
[9]
  outcome: inactive

## CN(C)CCN(Cc1ccccc1)c1ccccn1
[1]
  Potency: inactive
[3]
  Potency: 0.174 µM (active)
[4]
  Potency: inactive

## CC(=O)Nc1ccc(/C=N/NC(N)=S)cc1
[1]
  Potency: inactive
[2]
  Potency: inactive
[3]
  Potency: inactive
[5]
  Potency: 21.1 µM (active)
[6]
  Potency: 16.8 µM (active)

## OCC(CO)N[C@H]1C[C@](O)(CO)[C@@H](O)[C@H](O)[C@H]1O
[1]
  Potency: inactive
[3]
  Potency: inactive
[4]
  Potency: inactive
[5]
  Potency: inactive
[6]
  Potency: inactive

## CCCCOc1cc(C(=O)OCCN(CC)CC)ccc1N
[1]
  Potency: inactive
[2]
  Potency: inactive
[4]
  Potency: inactive
[5]
  Potency: inactive
[6]
  Potency: inactive

## NC1CCN(c2cccc(Cl)n2)CC1
[1]
  Potency: inactive
[3]
  Potency: 1.55 µM (active)
[4]
  Potency: inactive
[5]
  Potency: inactive
[6]
  Potency: inactive

## c1ccc(CN(CC2=NCCN2)c2ccccc2)cc1
[1]
  Potency: inactive
[2]
  Potency: inactive
[3]
  Potency: 1.74 µM (active)
[5]
  Potency: inactive
[6]
  Potency: inactive

## CC(C(O)c1ccc(O)cc1)N1CCC(Cc2ccccc2)CC1 (centres undefined)
[1]
  Potency: inactive
[2]
  Potency: inactive
[4]
  Potency: inactive
Papain (Carica papaya)
  Potency: inactive

## O=C1Nc2ccc(Cl)cc2[C@@](C#CC2CC2)(C(F)(F)F)O1
[1]
  Potency: inactive
[3]
  Potency: 27.5 µM (active)
[4]
  Potency: 17.4 µM (active)
[5]
  Potency: 18.6 µM (active)
[6]
  Potency: 20.9 µM (active) and 26.3 µM (active)
[7]
  Potency: inactive
[8]
  Potency: inactive
[10]
  Potency: 44.1 µM (active)
[11]
  activity: -1.93%
[12]
  activity change, negative = inhibition: 0%
[13]
  activity: -43%
[14]
  activity: -2.33%

## Nc1nc2c(ncn2CCC(CO)CO)c(=O)[nH]1
[1]
  Potency: inactive
[3]
  Potency: inactive
[4]
  Potency: inactive
[5]
  Potency: inactive
[6]
  Potency: inactive
[9]
  outcome: inactive

## C/C(=C(\CCOP(=O)(O)O)SC(=O)c1ccccc1)N(C=O)Cc1cnc(C)nc1N
[1]
  activity change, negative = inhibition: -22.1% [at 3.88 µM] (inactive)
[2]
  % pathology change, negative = correction: -4.46% [at 4.63 µM] (inactive)
[5]
  activity change, negative = viability loss: 9.34% [at 4.96 µM] (inactive)
[6]
  activity change, negative = cell killing: -1.42% [at 4.96 µM] (inactive)

## C[C@]12CC[C@@H]3c4ccc(O)cc4CC[C@H]3[C@@H]1CCC2=O
[1]
  Potency: inactive
[2]
  Potency: inactive
Papain (Carica papaya)
  Potency: inactive
[11]
  activity: -21.5%
[12]
  activity change, negative = inhibition: -1.67%
[13]
  activity: -55.7%
[14]
  activity: -0.307%

## O=C(O)c1ccccc1-c1ccc(C(F)(F)F)cc1
[1]
  Potency: inactive
[3]
  Potency: inactive
[4]
  Potency: inactive
[5]
  Potency: inactive
[6]
  Potency: inactive

## Cc1cc(N)c2ccccc2[n+]1CCCCCCCCCC[n+]1c(C)cc(N)c2ccccc21
[1]
  Potency: inactive
[3]
  Potency: 5.35 µM (active)
[4]
  Potency: inactive
Papain (Carica papaya)
  Potency: 15.8 µM (active)
[5]
  Potency: 2.9 µM (active)
[6]
  Potency: 3.25 µM (active)
[11]
  activity: 2.05%
[12]
  activity change, negative = inhibition: -0.381%
[13]
  activity: -23.8%
[14]
  activity: 3.98%

## CNCCC(Oc1ccc(C(F)(F)F)cc1)c1ccccc1 (centres undefined)
[1]
  Potency: inactive
[2]
  Potency: 12.6 µM (active)
Papain (Carica papaya)
  Potency: inactive
[6]
  Potency: 23.7 µM (active)
